# Source: PubChem BioAssay AID623870 (Broad Institute, 2012)
# The campaign covered roughly 390,000 compounds. About 2,600 (0.67%) were called active.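 The calls were made as follows: active = mean inhibition of replicates at least 50% and at least half of replicates each reaching 50%; inconclusive = half or more replicates reach 50% but mean below 50%; inactive = the rest.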 This excerpt belongs to a sample that is enriched for actives.
# Target: Transforming acidic coiled-coil-containing protein 3 (Homo sapiens) (UniProt Q9Y6A5)
# Assay: inhibitors of ARNT PAS-B binding to TACC3 – biochemical, AlphaScreen, single concentration, primary screen (AID 623870);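 also: 0% = complete ARNT plus TACC3 wells and 100% = ARNT alone without TACC3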
# Conditions: AlphaScreen His-ARNT PAS-B/GST-TACC3 binding, luminescence; at 9.99 µM; stronger effect = higher value; TACC3 fragment carries E629A point mutation
row,SMILES,inhibition
1,Cc1ccc(-c2ccc(/C=C(\C#N)C(N)=S)o2)c([N+](=O)[O-])c1,1.03% (inactive)
2,CCCNC(=O)N1C[C@@H](O)COC[C@H]2O[C@H](CC(=O)NCCCN3CCOCC3)CC[C@@H]21,-6.54% (inactive)
3,C/C=C/c1ccc2c(c1)O[C@@H](CN(C)C(=O)Cc1ccccn1)[C@@H](C)CN([C@H](C)CO)S2(=O)=O,-2.68% (inactive)
4,COCCCNC(=O)Cn1cc(C(=O)C2CC2)c2ccccc21,1.82% (inactive)
5,CO[C@@H]1CN(C)C(=O)c2ccc(NC(=O)Nc3cc(Cl)cc(Cl)c3)cc2OC[C@H](C)NC[C@H]1C,17.2% (inactive)
6,CC1=NNC(=O)C1CC(=O)N/N=C/c1ccncc1 (configuration not stated),3.25% (inactive)
7,O=C(CN1C(=O)COc2ccccc21)Nc1ccc(F)cc1,55.9% (active)
8,COc1ccc(NC(=O)N(C)C[C@@H]2Oc3ccc(NS(C)(=O)=O)cc3C(=O)N([C@@H](C)CO)C[C@@H]2C)cc1,-7.68% (inactive)
9,CN(C)Cc1cn(CC[C@H]2CC[C@@H](NS(=O)(=O)c3ccccc3)[C@H](CO)O2)nn1,-3.27% (inactive)
10,C[C@@H]1CN([C@H](C)CO)S(=O)(=O)c2ccc(-c3cncnc3)cc2O[C@H]1CN(C)C(=O)Cc1ccccc1,-17% (inactive)
11,Nc1nnnn1/N=C/c1cccs1,3.88% (inactive)
12,C[C@H]1CN([C@@H](C)CO)C(=O)Cc2cc(NS(C)(=O)=O)ccc2O[C@@H]1CN(C)S(=O)(=O)c1cccs1,-10.4% (inactive)
13,O=C(COC(=O)c1ccc([N+](=O)[O-])o1)NC12CC3CC(CC(C3)C1)C2,31.3% (active)
14,Cc1ccc(S(=O)(=O)Nc2ccc3c(c2)C(=O)N([C@H](C)CO)C[C@H](C)[C@H](CN(C)C(=O)Nc2ccc4c(c2)OCO4)OCCCC[C@@H](C)O3)cc1,-0.754% (inactive)
15,Cc1oc2c(C)c3oc(=O)c(CC(=O)N[C@@H](CC(C)C)C(=O)N[C@@H](Cc4ccccc4)C(=O)O)c(C)c3cc2c1C,2.61% (inactive)
16,CCNC(=O)C[C@@H]1CC[C@H](NC(=O)NC2CCCCC2)[C@H](CO)O1,14.7% (inactive)
17,CC(=O)/C(=N\Nc1ccc(Cl)cc1Cl)Sc1cccc2cccnc12,61.1% (active)
18,CN1C(=O)c2cc(NC(=O)c3cnccn3)ccc2OC[C@@H]2O[C@H](CC(=O)NC3CCC3)CC[C@@H]21,-9.79% (inactive)
19,COc1ccccc1Nc1nc(N)nc(CSC(=S)N2CCOCC2)n1,0.944% (inactive)
20,COc1cccc(C(=O)Nc2ccc3c(c2)C(=O)N(C)[C@@H]2CC[C@H](CC(=O)NCC4CC4)O[C@@H]2CO3)c1,-14.2% (inactive)
21,CNC(=O)C[C@@H]1CC[C@@H]2[C@H](COc3ccc(NC(=O)Nc4ccccc4)cc3C(=O)N2C)O1,-2.84% (inactive)
22,CC(C)NC(=O)N[C@H]1CC[C@H](CC(=O)NCCCN(C)C)O[C@H]1CO,-5.48% (inactive)
23,C[C@@H]1CN([C@@H](C)CO)C(=O)c2cc(NC(=O)Cc3ccccc3)ccc2O[C@@H](C)CCCCO[C@H]1CN(C)C(=O)Cc1ccccc1,-2.35% (inactive)
24,C[C@@H]1CN([C@H](C)CO)C(=O)Cc2cc(NC(=O)Nc3cccc4ccccc34)ccc2O[C@@H]1CN(C)Cc1ccc(C(=O)O)cc1,-8.02% (active)
25,CO[C@H]1CN(C)C(=O)c2cc(NC(=O)C3CCOCC3)ccc2OC[C@@H](C)N(Cc2cccnc2)C[C@@H]1C,-4.49% (inactive)
26,CCC(=O)Nc1ccc2c(c1)OC[C@H](C)N(C(=O)c1ccncc1)C[C@H](C)[C@H](OC)CN(C)C2=O,6.95% (inactive)
27,COC(=O)C[C@H]1C[C@H]2c3cc(NC(=O)NC4CCCCC4)ccc3O[C@H]2[C@H](CO)O1,-2.98% (inactive)
